From PubChem BioAssay
Only some compounds are listed: those with a hit (about 1.6% of all), similar ones and a draw of the others.
KCNQ2 block – blocks the rat KCNQ2 potassium channel; CHO-K1 KCNQ2, FluxOR thallium flux, 20 min; active compounds read low; B-score at 10 µM; AID 2156; O88943; 310,000 compounds, 1.1% hits;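 active means fluorescence ratio B-score at most minus 3 library SDs, with starting brightness B-score within 2 library SDs, cut at about -5.5 in these data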
KCNQ2 pot – KCNQ2 (rat) channel potentiation | O88943 | CHO-K1 KCNQ2, FluxOR thallium flux fluorescence; active compounds read high | B-score at 10 µM | 310,000 compounds, 0.54% hits | AID 2239;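 active means fluorescence ratio B-score at least 3 SD of library B-scores, with initial fluorescence B-score within 3 of them, cut at about 5.3 in these data; same plate scores as AID 2156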;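 further: B-score of peak minus minimum over baseline fluorescence ratio after K+ and Tl+ stimulus; positive B-score means potentiation of KCNQ2 with more thallium influx and brighter signal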
Kir21 confirm – confirmation of mouse Kir2.1 potassium channel inhibitors. Kir2.1-expressing cells, FluxOR thallium flux fluorescence; active compounds read low. AID 2032. 2,300 compounds, 41% hits. Tl flux remaining, % of negative control (active compounds read low), % at 10 µM. shares compounds with KCNQ2 pot;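 active means Primary-screen hit whose thallium flux fell at least 3 control SD below untreated wells in both duplicates, with normal baseline fluorescence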
Target sequence (P35561 whole entry, looked up): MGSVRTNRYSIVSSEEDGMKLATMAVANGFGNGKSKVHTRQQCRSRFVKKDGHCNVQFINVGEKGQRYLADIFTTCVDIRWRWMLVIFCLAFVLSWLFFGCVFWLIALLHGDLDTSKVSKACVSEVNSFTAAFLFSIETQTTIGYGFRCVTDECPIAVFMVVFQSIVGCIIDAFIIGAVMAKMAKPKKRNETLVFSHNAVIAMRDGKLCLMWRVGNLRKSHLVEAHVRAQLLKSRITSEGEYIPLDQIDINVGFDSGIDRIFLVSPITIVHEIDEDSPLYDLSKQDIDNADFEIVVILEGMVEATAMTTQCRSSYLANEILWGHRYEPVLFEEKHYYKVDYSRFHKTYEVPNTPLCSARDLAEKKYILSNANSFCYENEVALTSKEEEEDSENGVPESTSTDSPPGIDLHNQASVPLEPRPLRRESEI
HEK293 Tl flux – counter-screen for Kir2.1 inhibitors: effect in parental HEK293 cells; FluxOR thallium flux fluorescence; 0% = unstimulated blank wells; 2,300 compounds, 19% hits; FluxOR signal as % of negative control (100 = no effect), % at 10 µM; shares compounds with KCNQ2 pot;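 active means dye signal at least 3 control SD above or below untreated wells in both duplicates, raw fluorescence within 3, either direction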;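 further: percent is based on the flux ratio of peak minus minimum fluorescence over baseline F0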
CHO-K1 ctr – counter-screen for KCNQ2 potentiators: effect in parental CHO-K1 cells; FluxOR thallium flux fluorescence; zero = vehicle mean+3SD, 100% = vehicle-minus-blank window; activity increase over 3SD of controls, % at 10 µM; AID 2282; 1,200 compounds, 43% hits; shares compounds with KCNQ2 pot;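 active means signal rise of at least 3 SD above the untreated control mean, in both duplicate wells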;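 further: counter screen of KCNQ2 potentiator hits so any rise reflects channel-independent effects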
KCNQ1 sel pot – selectivity of KCNQ2 potentiators: effect on human KCNQ1 | shares compounds with KCNQ2 pot | CHO KCNQ1 stable, FluxOR thallium flux fluorescence; beyond 3SD, as % of vehicle-control signal | activation over 3SD threshold, % at 10 µM | 1,200 compounds, 28% hits | AID 2283;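 active means fluorescence ratio rise of at least 3 SD of vehicle wells above their mean, in both replicate wells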
KCNQ2 pot confirm – rat KCNQ2 channel potentiator confirmation. shares compounds with KCNQ2 pot. CHO-KCNQ2 cells, FluxOR thallium flux fluorescence. potentiation, less the hit threshold, % at 10 µM. 1,200 compounds, 68% hits. AID 2287;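 active means fluorescence ratio rising 3 SD or more over the vehicle control mean in both replicates, plus primary screen hit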;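 further: peak minus minimum thallium fluorescence divided by baseline after K/Tl stimulus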
Kir2-1 sel – tests whether KCNQ2 potentiators also affect mouse Kir2.1. shares compounds with KCNQ2 pot. HEK293 Kir2.1, FluxOR thallium flux fluorescence. activity over 3SD threshold, % at 10 µM. 1,200 compounds, 2% hits. AID 2345;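 active means fluorescence ratio rise of at least 3 SD above the vehicle-control mean, seen in both replicates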
KCNQ2 W236L MoA – rat KCNQ2 W236L mutant potentiation by KCNQ2 potentiators | CHO KCNQ2-W236L, automated patch clamp current | current increase over 3SD of negative controls (%), active compounds read high, % at 25 µM | 940 compounds, 10% hits | shares compounds with KCNQ2 pot;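 active means current increase at least 3 SD of the untreated controls above them in both duplicate recordings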
Each line names hits and unclear results; the compound was inactive in the other large screens (follow-up assays come after a bar, where shown).

COc1ccc(N2C(=O)CSC23C(=O)N2CCCc4cccc3c42)cc1 (centres undefined)	none
CC(=O)Nc1cccc(C(=O)OC(C)C(=O)NCc2ccc3c(c2)OCO3)c1 (centres undefined)	none
Oc1ccc(Nc2nc(N3CCCC3)c3ccccc3n2)cc1	none (no result: KCNQ2 pot) | Kir21 confirm 48% | HEK293 Tl flux inactive
CCOC(=O)c1ccc(S(=O)(=O)N2CCN(c3ccccn3)CC2)cc1	none
N=C1S/C(=C\c2ccc(-c3cccc(Cl)c3)o2)C(=O)N1c1nccs1	KCNQ2 pot 6.5 | Kir21 confirm inactive | HEK293 Tl flux inactive | CHO-K1 ctr inactive | KCNQ1 sel pot inactive | KCNQ2 pot confirm 6.8 | Kir2-1 sel inactive | KCNQ2 W236L MoA inactive
COc1ccc(-c2cnc3c(c2)CCC3(C#N)C#N)cc1	none
COc1ccc(CCC(=O)NNC(=O)c2ccc(OC)cc2)cc1	none (no result: KCNQ2 pot)
CC(C)C(=O)Nc1ncc2c(n1)CC(c1cccs1)CC2=O (centres undefined)	none (no result: KCNQ2 pot)
NNC(=O)c1ccc(N2CCCCCC2)c([N+](=O)[O-])c1	none (no result: KCNQ2 pot)
O=c1c2c(-c3cccs3)csc2ncn1-c1ccc(Br)cc1	none (no result: KCNQ2 pot)
CNc1cc(CSc2ccc(Cl)cc2)nc(C)n1	none
O=C(Oc1cccnc1)c1ccco1	none (no result: KCNQ2 pot)
Cc1ccc(SCc2cc(-c3ccc(Cl)cc3)on2)cc1	none (no result: KCNQ2 pot)
Cc1[nH]n(-c2ccccc2)c(=O)c1S(=O)(=O)c1ccccc1	none (no result: KCNQ2 pot) | Kir21 confirm 28% | HEK293 Tl flux inactive
Cc1ccc(-c2noc(CN(C(=O)C(c3ccccc3)c3ccccc3)C(C)C)n2)cc1	none (no result: KCNQ2 pot)
Cc1ccc(N=Nc2ccc(O)c3ncccc23)cc1	KCNQ2 pot 8.3 | Kir21 confirm inactive | HEK293 Tl flux inactive | CHO-K1 ctr inactive | KCNQ1 sel pot 27 | KCNQ2 pot confirm 13 | Kir2-1 sel inactive | KCNQ2 W236L MoA inactive
CS(=O)(=O)N1CCc2cc(C(=O)N3CCCC3)ccc21	none (no result: KCNQ2 pot)
COc1cc(OC)c(OC)cc1CCC(C)NCCC(c1ccccc1)c1ccccc1 (centres undefined)	none | Kir21 confirm 48% | HEK293 Tl flux inactive
Nc1ccccc1C(=O)NNc1ncc(C(F)(F)F)cc1Cl	none (no result: KCNQ2 pot)
O=C(CSc1ccccc1C(=O)O)c1ccc(Cl)cc1	none
CN1CCCN(C(=O)c2ccc(Br)cc2)CC1	none (no result: KCNQ2 pot)
CC1=C(C(=O)OC2CCCCC2)C(c2cccc([N+](=O)[O-])c2)NC(=O)N1 (centres undefined)	none
O=C(O)Cn1c(=O)c2c3c(sc2n(Cc2ccc(F)cc2)c1=O)CCCC3	none (no result: KCNQ2 pot)
O=[N+]([O-])c1ccc(C2CCCC/C2=N/OCc2ccc(F)cc2)c([N+](=O)[O-])c1 (centres undefined)	none (no result: KCNQ2 pot)
Cc1ccc(OCC(=O)N2CCN(S(C)(=O)=O)CC2)cc1	none
O=c1c2ccccc2nc(COc2ccccc2)n1/N=C/c1ccc(O)c(O)c1	none (no result: KCNQ2 pot)
CCn1cc(C(=O)N2CCCC(N3CCN(c4ccccc4C)CC3)C2)cn1 (centres undefined)	none
O=C(NCc1ccccc1OC(F)(F)F)C1CCC(=O)N(Cc2cccc(F)c2)C1 (centres undefined)	none (no result: KCNQ2 pot)
COc1ccc(C(=O)NC(Cc2c[nH]c3ccccc23)C(=O)O)cc1 (centres undefined)	none (no result: KCNQ2 pot)
C[C@@H](NC(=O)[C@@H]1Cc2ccccc2CN1C(=O)OC(C)(C)C)C(=O)NC1CCCCC1	none
CC(=O)C(Sc1nc(N2CCOCC2)nc(N2CCOCC2)n1)C(=O)Nc1ccccc1 (centres undefined)	KCNQ2 pot 6 | Kir21 confirm inactive | HEK293 Tl flux inactive | CHO-K1 ctr 10 | KCNQ1 sel pot inactive | KCNQ2 pot confirm 12 | Kir2-1 sel inactive | KCNQ2 W236L MoA inactive
Cc1ccc(C(=O)OCC(=O)N(C)c2c(N)n(Cc3ccccc3)c(=O)[nH]c2=O)s1	none (no result: KCNQ2 pot)
Cc1ccc(CNCc2ccccc2Cl)cc1	none (no result: KCNQ2 pot)
COc1ccc(CN(C(C)=O)c2cccc(C)c2C)cc1	none (no result: KCNQ2 pot)
C/C=C/c1ccc(OCCOCCNCc2ccccc2)c(OC)c1	none | Kir21 confirm 30.0% | HEK293 Tl flux inactive
COc1cc2ncnc(NCCc3ccccc3)c2cc1OC	KCNQ2 pot 5.42 | Kir21 confirm inactive | HEK293 Tl flux 131.0% | CHO-K1 ctr 10.9 | KCNQ1 sel pot inactive | KCNQ2 pot confirm inactive | Kir2-1 sel inactive
O=C(CN1CCC(Cc2ccccc2)CC1)NCCc1ccc(F)cc1	KCNQ2 pot 16 | CHO-K1 ctr 68.6 | KCNQ1 sel pot inactive | KCNQ2 pot confirm 56.2 | Kir2-1 sel inactive | KCNQ2 W236L MoA inactive
Cc1ccc(Cc2c[nH]c(=S)s2)cc1	KCNQ2 pot 7.9 | Kir21 confirm inactive | HEK293 Tl flux 386% | CHO-K1 ctr inactive | KCNQ1 sel pot inactive | KCNQ2 pot confirm 63 | Kir2-1 sel inactive | KCNQ2 W236L MoA inactive
CCOC(=O)N1CCN(S(=O)(=O)c2cc(OCC(=O)NC3CCCCC3)c(C)cc2Cl)CC1	none
O=S1(=O)CCC(N=Cc2cc(Br)ccc2O)C1 (centres undefined)	KCNQ2 pot 6.4 | Kir21 confirm inactive | HEK293 Tl flux inactive | CHO-K1 ctr 21 | KCNQ1 sel pot inactive | KCNQ2 pot confirm 22 | Kir2-1 sel inactive | KCNQ2 W236L MoA inactive
COC(=O)c1cc(-c2ccc(C)o2)nc2ccccc12	none (no result: KCNQ2 pot)
O=C(Nc1ccccc1N1CCCC1)c1ccc(Cl)cc1Cl	none (no result: KCNQ2 pot)
Cc1ccc2c(CN3CCCCC3C)cc(=O)oc2c1C (centres undefined)	KCNQ2 pot 24 | Kir21 confirm inactive | HEK293 Tl flux inactive | CHO-K1 ctr inactive | KCNQ1 sel pot inactive | KCNQ2 pot confirm inactive | Kir2-1 sel inactive
COC(=O)c1cc(=O)n(Cc2ccc(OC)c(OC)c2)c(=Nc2ccc(F)cc2)s1	none (no result: KCNQ2 pot)
COc1ccccc1CNCc1ccc(OC)c2ccccc12	none | Kir21 confirm 36% | HEK293 Tl flux inactive
CC1=C(C(=O)OCC2CCCCC2)C(c2ccc(O)cc2)NC(=O)N1 (centres undefined)	none
COc1ccc(C(=O)/C(C#N)=N/Nc2cccc([N+](=O)[O-])c2)cc1	none (no result: KCNQ2 pot)
O=S(=O)(c1ccccc1Cl)N1CCCC(c2nc(-c3cccnc3)no2)C1 (centres undefined)	none
CCN(CC)CC#CCC(C)(c1ccccc1)c1ccccc1	none (no result: KCNQ2 pot) | Kir21 confirm inactive | HEK293 Tl flux inactive
CCC(C)Sc1cccc(-c2nc3ccc(C)cn3c2NCc2ccccc2)c1 (centres undefined)	none (no result: KCNQ2 pot)
Cc1c(S(=O)(=O)N2CCN(c3cccc(C(F)(F)F)c3)CC2)c(=O)n(C)c(=O)n1C	KCNQ2 pot 9.6 | Kir21 confirm inactive | HEK293 Tl flux inactive | CHO-K1 ctr 5.5 | KCNQ1 sel pot 51 | KCNQ2 pot confirm inactive | Kir2-1 sel inactive
COc1cc2c(cc1OC)CN(c1ccc3ccccc3n1)CC2	none (no result: KCNQ2 pot) | Kir21 confirm 56% | HEK293 Tl flux 132%
Cc1ccc(C2(O)CN(c3ccccc3)C3=[N+]2CCS3)cc1 (centres undefined)	none (no result: KCNQ2 pot)
CCOC(=O)C(=Cc1cc(=O)c(OC)co1)C(=O)OCC	none | Kir21 confirm inactive | HEK293 Tl flux inactive
